Where “and” joins values, the source holds several entries; their conditions need not be identical. Identical values can stand only once. Inconclusive results are not listed. Calls of active or inactive are those of the source. Unless noted, calls come from the whole dose curve; as a rule, active = well fitted curve in the direction sought with a large enough effect; inconclusive = small, poorly fitted or top-dose-only effect, or another doubt; inactive = no such curve, though single readings can be large; an effect the other way counts as inactive or inconclusive.
Key:
[1] = Cell Viability - Jurkat (AID 426;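 active = dose-dependent loss of cell ATP signal giving a full or clear fitted curve, ranked by lower potency value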; note: potency is the fitted concentration of half-maximal effect); settings: qHTS
Method in brief: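 Jurkat (clone E6-1, human T-cell leukemia) cells, 5000/well in complete medium, were exposed to compound for 40 hr at 37 °C. Viability was read as intracellular ATP by CellTiter-Glo luminescence; AC50 came from Hill fits of concentration-response data.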

[2] = Cell Viability - HUV-EC-C (AID 542); settings: HUV-EC-C endothelial cell viability, qHTS; series mostly up to 92.2 µM; note: % is set by controls: 0 for no effect and ±100 for the full control effect; nearly all actives have a fitted effect of over 35% in size
Method in brief: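 HUV-EC-C normal human vascular endothelial cells, 1000 cells/well, pre-incubated 5 hr at 37 °C, then exposed to compounds for 40 hr at 37 °C in complete medium. Viability measured as intracellular ATP by CellTiter-Glo luminescence; AC50 from Hill fits.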

[3] = Cell Viability - H-4-II-E (AID 543); settings: H-4-II-E rat hepatoma viability; series mostly up to 92.2 µM; note: % is set by controls: 0 for no effect and ±100 for the full control effect; nearly all actives have a fitted effect of over 35% in size
Method in brief: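 Rat hepatoma H-4-II-E cells (1500/well) were plated, incubated 5 hr at 37 °C, then exposed to compounds for 40 hr at 37 °C. Cellular ATP was read by CellTiter-Glo luminescence; AC50 came from Hill-equation fits of concentration-response data.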

[4] = Cell Viability - LYMP2-007 (AID 979); settings: LYMP2-007 lymphoblastoid cell viability; series mostly up to 92.2 µM;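 note: cells exposed to compound for 24 h before reading; 0% = DMSO only and the negative end = 92 µM tetraoctylammonium bromide; nearly all actives have a fitted effect of over 60% in size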
Method in brief: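 Human lymphoblastoid cells (2500/well) were plated in complete medium, incubated 5 hr at 37 C, then exposed to compounds for 24 hr at 37 C. Intracellular ATP was read by CellTiter-Glo luminescence after 30 min at room temperature; AC50 from Hill fits.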

[5] = Cell Viability - LYMP2-008 (AID 980); settings: LYMP2-008 lymphoblastoid cell viability, qHTS; series mostly up to 92.2 µM; note: % is set by controls: 0 for no effect and ±100 for the full control effect; nearly all actives have a fitted effect of over 60% in size
Method in brief: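 Human lymphoblastoid cells (2500/well) were plated, held 5 hr at 37 C, then exposed to compounds for 24 hr at 37 C in complete medium. Intracellular ATP was read by CellTiter-Glo luminescence; AC50 from Hill-fitted concentration-response.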

[6] = Cell Viability - LYMP2-010 (AID 981); settings: LYMP2-010 lymphoblastoid cell viability, qHTS; series mostly up to 92.2 µM; note: % is set by controls: 0 for no effect and ±100 for the full control effect; nearly all actives have a fitted effect of over 55% in size
Method in brief: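 Human lymphoblastoid LYMP2-010 cells (2500/well) were preincubated 5 hr at 37 C, then exposed to compounds for 24 hr at 37 C in complete medium. Intracellular ATP was measured by CellTiter-Glo luminescence after 30 min at room temperature; AC50 from Hill-fitted concentration-response.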

[7] = Cell Viability - LYMP2-014 (AID 983); settings: LYMP2-014 lymphoblastoid cells, viability qHTS; series mostly up to 92.2 µM;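 note: plate controls were DMSO only for no effect and 92 µM tetraoctylammonium bromide for full effect; nearly all actives have a fitted effect of over 50% in size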
Method in brief: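 Human lymphoblastoid cells (2500/well) were pre-incubated 5 hr at 37 C, then exposed to compounds in complete medium for 24 hr at 37 C. Intracellular ATP was read by CellTiter-Glo luminescence after 30 min at room temperature; AC50 from Hill fits.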

[8] = Cell Viability - LYMP2-016 (AID 984); settings: LYMP2-016 lymphoblastoid cell viability, qHTS; series mostly up to 92.2 µM; note: % is set by controls: 0 for no effect and ±100 for the full control effect; nearly all actives have a fitted effect of over 55% in size
Method in brief: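 Human lymphoblastoid LYMP2-016 cells, 2500 per well, treated with compounds for 24 h at 37 C. Viability read as intracellular ATP by CellTiter-Glo luminescence after 30 min at room temperature; AC50 from Hill fits of concentration-response.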

[9] = Cell Viability - LYMP2-018 (AID 985); settings: LYMP2-018 lymphoblastoid cells, viability (qHTS); series mostly up to 92.2 µM;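 note: compound exposure lasted 24 hr at 37 °C; plate controls were DMSO only for no effect and tetraoctylammonium bromide at 92 µM for full effect; nearly all actives have a fitted effect of over 50% in size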
Method in brief: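 Human lymphoblastoid cells (2500/well) were pre-incubated 5 hr at 37 C, then exposed to compounds for 24 hr at 37 C in complete medium. Viability was read as intracellular ATP by CellTiter-Glo luminescence; AC50 values came from Hill-equation fits.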

[10] = Cell Viability - LYMP2-020 (AID 986); settings: series mostly up to 92.2 µM;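 note: plate controls were DMSO only for no effect and tetraoctylammonium bromide at 92 µM for full effect; nearly all actives have a fitted effect of over 55% in size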
Method in brief: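 Human lymphoblastoid cells, 2500/well, were pre-incubated 5 hr at 37 C, then exposed to compounds for 24 hr at 37 C in complete medium. Intracellular ATP was read by CellTiter-Glo luminescence, and AC50 was derived by Hill fitting of concentration-response data.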

[11] = Cell Viability - LYMP2-022 (AID 987); settings: LYMP2-022 lymphoblastoid cell viability; series mostly up to 92.2 µM;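 note: 0% = DMSO alone and full effect = tetraoctylammonium bromide at 92 µM; nearly all actives have a fitted effect of over 55% in size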
Method in brief: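 Human lymphoblastoid cells, 2500/well, preincubated 5 hr at 37 C, then exposed to compounds over a concentration range for 24 hr at 37 C in complete medium. Viability read as intracellular ATP by CellTiter-Glo luminescence after 30 min at room temperature; AC50 from Hill fits.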

[12] = Cell Viability - LYMP2-026 (AID 989); settings: LYMP2-026 lymphoblastoid cell viability, qHTS; series mostly up to 92.2 µM; note: % is set by controls: 0 for no effect and ±100 for the full control effect; nearly all actives have a fitted effect of over 50% in size
Method in brief: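 Human lymphoblastoid cells (2500/well) in complete medium were preincubated 5 hr at 37 C, then exposed to compounds for 24 hr at 37 C. Cellular ATP was read by CellTiter-Glo luminescence; AC50 from Hill-equation fits of concentration-response data.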

[13] = Cell Viability - LYMP1-002 - Assay at 24 hr (AID 993); settings: LYMP1-002 lymphoblastoid cells viability; series mostly up to 92.2 µM; note: % is set by controls: 0 for no effect and ±100 for the full control effect
Method in brief: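 Human lymphoblastoid LYMP1-002 cells, 2500/well in complete medium, were treated with compounds for 24 h at 37 C; intracellular ATP was read by CellTiter-Glo luminescence. AC50 values came from Hill-equation fits of qHTS concentration-response data.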

[14] = biological target: Vitamin D3 receptor (Homo sapiens) (UniProt P11473); test: qHTS assay for small molecule antagonists of vitamin D receptor signaling (AID 588541; calls by dose curve;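 note: receptor activated by calcitriol during compound treatment; % is set by controls: 0 for no effect and ±100 for the full control effect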); settings: HEK293T VDR-UAS-bla, beta-lactamase ratio, antagonist mode; series mostly up to 76.7 µM
Method in brief: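 Antagonist-mode beta-lactamase reporter assay: HEK293T VDR-UAS-bla cells were exposed to titrated compound alongside 1-alpha,25-dihydroxyvitamin D3 at 3 nM final for 16 h. Values were normalized to the 50 nM agonist control and DMSO basal, with IC50 and efficacy from Hill equation fits.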

[15] = biological target: Vitamin D3 receptor (Homo sapiens) (UniProt P11473); test: qHTS assay for small molecule agonists of vitamin D receptor signaling (AID 588543; calls by dose curve;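 note: 0% = DMSO basal and 100% = reference agonist control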); settings: HEK293T VDR-UAS-bla, beta-lactamase ratio, 16 h; series mostly up to 76.8 µM
Method in brief: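 VDR-UAS-bla HEK293T cells, 2000/well, 2% charcoal-stripped FBS; compound titration 16 h at 37 C; CCF4 beta-lactamase ratio read. Normalized to 50 nM 1-alpha,25-dihydroxyvitamin D3 (100%) and DMSO; Hill fit gives EC50, efficacy.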

[16] = biological target: Thyroid hormone receptor beta (Homo sapiens) (UniProt P10828); test: qHTS assay for small molecule antagonists of thyroid hormone receptor beta signaling (AID 588547; active = well fitted inhibition curve with a large enough effect in the signal ratio, with a control signal flat, not every such curve was filed as active; the % refers to the signal ratio;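 note: cells stimulated with 0.4 nM T3 agonist during compound exposure; % is set by controls: 0 for no effect and ±100 for the full control effect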); settings: TR-UAS-bla HEK293, beta-lactamase ratio, antagonist mode, 18 h
Method in brief: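 Inhibition of T3-driven (0.4nM final) beta-lactamase reporter activity was measured over 0.59 nM to 92 uM compound after 18 h at 37 C. The cells were GripTite HEK293 TR-UAS-bla in charcoal/dextran-stripped serum, with CCF4 ratio read-out and IC50 from Hill fits.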

[17] = qHTS assay for small molecule disruptors of the mitochondrial membrane potential - 5 hr assay (AID 651755; calls by dose curve; note: % is set by controls: 0 for no effect and ±100 for the full control effect; nearly all actives have a fitted effect of over 40% in size); settings: JC-1-type ratio dye; series mostly up to 92.2 µM
Method in brief: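 HepG2, 2,000 cells/well, overnight attach; cpd or DMSO 5 hr, 37C/5% CO2; Mito-MPS 30 min 37C; fluor 490/535 + 540/590 nm.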

[18] = biological target: Nuclear receptor ROR-gamma (Homo sapiens) (UniProt P51449); test: qHTS assay for small molecule antagonists of the retinoid-related orphan receptor gamma (ROR-gamma) signaling pathway (AID 651802); settings: ROR-gamma antagonist cell reporter assay; series mostly up to 92.2 µM; note: % is set by controls: 0 for no effect and ±100 for the full control effect; nearly all actives have a fitted effect of over 60% in size
Method in brief: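 CHO cells carrying TET-inducible ROR-gamma and an ROR response element–luciferase reporter were exposed to compound, then induced with doxycycline. After 16hr at 37C, luminescence was read; lower signal indicates antagonism.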

[19] = qHTS assay for small molecule agonists of the antioxidant response element (ARE) signaling pathway measured by Nrf2-dependant transcriptional activity (AID 720636; active = well fitted curve in the direction sought with a large enough effect in the repeat runs; an effect the other way counts as inactive or inconclusive;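 note: HepG2 cells with an ARE-driven luciferase reporter; % of control where 0% means no effect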); settings: ARE-luc HepG2, Nrf2 luciferase reporter, 16 h; series mostly up to 92.4 µM
Method in brief: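 HepG2 ARE-luc reporter line, 1% dialyzed FBS; 6 hr attachment at 37 C, compound pinned in, 16 hr at 37 C/5% CO2; ONE-Glo, 30 min RT, luminescence read.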

[20] = biological target: Nuclear receptor subfamily 1 group I member 2 (Rattus norvegicus) (UniProt Q9R1A7); test: qHTS assay for small molecule activators of the rat pregnane X receptor (rPXR) signaling pathway (AID 651751; call rule not given here; note: 0% is about no effect); settings: rPXR reporter cells, luciferase (One-Glo), 24 h
Nuclear receptor subfamily 1 group I member 2 (Rattus norvegicus), sequence (Q9R1A7 whole entry, looked up): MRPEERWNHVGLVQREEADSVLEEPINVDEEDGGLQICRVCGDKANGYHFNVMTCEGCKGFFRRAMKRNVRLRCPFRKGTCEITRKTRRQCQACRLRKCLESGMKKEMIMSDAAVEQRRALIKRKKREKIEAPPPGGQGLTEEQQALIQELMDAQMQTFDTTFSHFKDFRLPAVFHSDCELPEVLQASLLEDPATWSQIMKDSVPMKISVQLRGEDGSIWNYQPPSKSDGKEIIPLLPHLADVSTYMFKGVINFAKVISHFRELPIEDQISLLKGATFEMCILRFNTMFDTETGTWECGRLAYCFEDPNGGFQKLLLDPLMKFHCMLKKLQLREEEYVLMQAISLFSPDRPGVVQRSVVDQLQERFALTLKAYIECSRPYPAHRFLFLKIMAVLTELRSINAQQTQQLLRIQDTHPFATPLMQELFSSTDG

Vitamin D3 receptor (Homo sapiens), sequence (P11473 whole entry, looked up): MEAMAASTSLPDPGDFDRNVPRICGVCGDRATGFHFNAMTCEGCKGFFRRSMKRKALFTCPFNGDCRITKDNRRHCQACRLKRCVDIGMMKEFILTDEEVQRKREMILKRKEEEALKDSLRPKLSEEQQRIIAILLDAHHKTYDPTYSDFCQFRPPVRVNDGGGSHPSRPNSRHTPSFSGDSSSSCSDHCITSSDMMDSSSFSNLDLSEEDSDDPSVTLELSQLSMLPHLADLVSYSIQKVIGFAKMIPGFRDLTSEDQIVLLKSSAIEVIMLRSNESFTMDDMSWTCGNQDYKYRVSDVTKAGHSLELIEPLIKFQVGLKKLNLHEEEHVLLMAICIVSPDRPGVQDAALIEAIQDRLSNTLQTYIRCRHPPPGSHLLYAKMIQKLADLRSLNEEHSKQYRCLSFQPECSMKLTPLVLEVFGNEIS
Thyroid hormone receptor beta (Homo sapiens), sequence (P10828 whole entry, looked up): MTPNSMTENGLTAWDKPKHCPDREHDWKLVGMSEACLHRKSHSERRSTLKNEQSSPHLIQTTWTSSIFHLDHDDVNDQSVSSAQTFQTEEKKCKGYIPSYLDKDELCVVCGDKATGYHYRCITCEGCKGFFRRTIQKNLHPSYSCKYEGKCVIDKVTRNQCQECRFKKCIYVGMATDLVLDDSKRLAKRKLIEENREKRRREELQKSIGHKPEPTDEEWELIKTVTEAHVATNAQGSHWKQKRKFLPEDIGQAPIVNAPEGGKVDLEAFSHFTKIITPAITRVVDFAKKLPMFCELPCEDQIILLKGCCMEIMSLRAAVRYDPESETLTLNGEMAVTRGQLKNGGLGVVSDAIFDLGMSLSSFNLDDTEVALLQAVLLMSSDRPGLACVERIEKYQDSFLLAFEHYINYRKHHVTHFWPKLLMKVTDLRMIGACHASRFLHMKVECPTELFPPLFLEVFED
Nuclear receptor ROR-gamma (Homo sapiens), sequence (P51449 whole entry, looked up): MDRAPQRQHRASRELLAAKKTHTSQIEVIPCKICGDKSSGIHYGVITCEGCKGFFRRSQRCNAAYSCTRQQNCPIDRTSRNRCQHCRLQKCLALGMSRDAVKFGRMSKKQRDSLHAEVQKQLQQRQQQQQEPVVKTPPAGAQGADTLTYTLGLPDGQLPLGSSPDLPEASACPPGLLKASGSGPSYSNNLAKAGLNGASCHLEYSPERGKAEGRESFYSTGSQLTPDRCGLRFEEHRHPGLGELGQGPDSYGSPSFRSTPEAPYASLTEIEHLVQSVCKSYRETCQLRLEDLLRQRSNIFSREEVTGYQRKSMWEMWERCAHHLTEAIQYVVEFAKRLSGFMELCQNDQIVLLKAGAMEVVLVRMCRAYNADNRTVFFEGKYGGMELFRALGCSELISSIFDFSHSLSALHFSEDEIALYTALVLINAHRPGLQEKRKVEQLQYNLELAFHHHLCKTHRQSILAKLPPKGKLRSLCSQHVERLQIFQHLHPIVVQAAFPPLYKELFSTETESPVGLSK

C=CC(=C)CCC=C(C)C
inactive: Potency [1] > 92 µM | outcome [2] | Potency [3] | Potency [4] | Potency [5] | Potency [6] | Potency [7] | Potency [8] | Potency [9] | Potency [10] | Potency [11] | Potency [12] | Potency [13] | outcome [14] | outcome [15] | activity change % (negative = inhibition) [16] 9.36% | Potency [17] | Potency [18] | Potency [19] | max response [20] 2.22%

O=C(O)c1ccccc1
inactive: Potency [1] > 92 µM | outcome [2] | Potency [3] | Potency [4] | Potency [5] | Potency [6] | Potency [7] | Potency [8] | Potency [9] | Potency [10] | Potency [11] | Potency [12] | Potency [13] | outcome [14] | outcome [15] | Potency [17] | Potency [18] | Potency [19] | max response [20] -2.75%

C=CC(C)(CCC=C(C)C)OC(C)=O (stereo not given)
inactive: outcome [14] | outcome [15] | activity change % (negative = inhibition) [16] -2.58% | Potency [19] | max response [20] 1.82%

COc1ccc(/C=C/c2cc(OC)cc(=O)o2)cc1
inactive: Potency [1] > 92 µM | Potency [3] | Potency [4] | Potency [5] | Potency [6] | Potency [7] | Potency [8] | Potency [9] | Potency [10] | Potency [11] | Potency [12] | Potency [13] | outcome [14] | outcome [15] | activity change % (negative = inhibition) [16] -10.8% | Potency [17] | Potency [18]

COc1cc(/C=C/c2ccccc2)oc(=O)c1
inactive: Potency [1] > 92 µM | outcome [2] | Potency [4] | Potency [5] | Potency [6] | Potency [7] | Potency [8] | Potency [9] | Potency [10] | Potency [11] | Potency [12] | Potency [13] | outcome [14] | outcome [15] | activity change % (negative = inhibition) [16] -8.32% | Potency [17] | Potency [18]

C=C(C)C1CC=C(C)C(O)C1 (stereo not given)
inactive: Potency [1] > 92 µM | outcome [2] | Potency [3] | Potency [4] | Potency [5] | Potency [6] | Potency [7] | Potency [8] | Potency [9] | Potency [10] | Potency [11] | Potency [12] | Potency [13] | activity change % (negative = inhibition) [16] 0.818% | Potency [17] | Potency [18] | Potency [19] | max response [20] 2.42%

CCCCCCCCCCCCCC(=O)O
inactive: Potency [1] > 92 µM | outcome [2] | Potency [3] | Potency [4] | Potency [5] | Potency [6] | Potency [7] | Potency [8] | Potency [9] | Potency [10] | Potency [11] | Potency [12] | Potency [13] | outcome [14] | outcome [15] | activity change % (negative = inhibition) [16] 8.19% and 13.5% | Potency [17] | Potency [18] | Potency [19] | max response [20] -0.081% and -5.28%

C=CCc1ccc(OC)c(OC)c1
inactive: Potency [1] > 92 µM | outcome [2] | Potency [3] | Potency [4] | Potency [5] | Potency [6] | Potency [7] | Potency [8] | Potency [9] | Potency [10] | Potency [11] | Potency [12] | Potency [13] | outcome [14] | outcome [15] | activity change % (negative = inhibition) [16] 11.4% | Potency [17] | Potency [18] | Potency [19] | max response [20] -0.697% and 1.19%

CCCCCCCCCCCC(=O)O
inactive: Potency [1] > 92 µM | outcome [2] | Potency [3] | Potency [4] | Potency [5] | Potency [6] | Potency [7] | Potency [8] | Potency [9] | Potency [10] | Potency [11] | Potency [12] | Potency [13] | Potency [17] | Potency [18] | Potency [19] | max response [20] -4.75% and -1.77%

CC1=C2[C@H](/C=C(\C)C(=O)O)CC[C@@H](C)[C@H]2CC1
inactive: outcome [2] | Potency [3] | Potency [4] | Potency [5] | Potency [6] | Potency [7] | Potency [8] | Potency [9] | Potency [10] | Potency [11] | Potency [12] | Potency [13] | outcome [14] | outcome [15] | activity change % (negative = inhibition) [16] 11.8% | Potency [19] | max response [20] -3.01%
